Structures are written as SMILES. About 8,600 (12%) of roughly 69,000 compounds showed an effect of 50% or more. What follows is part of a selection rich in strong results, with near analogues and random picks from the rest.

This assay concerns Plasmodium berghei. In words: Screen against P. berghei liver stage (PbLuc), transformed with Luciferase, at 10uM. The class given is functional, HepG2. Conditions: tested at 10 uM.
Turning to `O=C(Nc1ccc(-c2csnn2)cc1)NC(CCO)C1CC1` (stereo not given), the INHIBITION is on record as 6.11%.

Take `CCc1nnc(CN(C)C(=O)C(CC)n2c(CC)nc3ccccc32)o1` (stereo not given): the INHIBITION is listed as 52.7%.

Consider `CCNc1cc2c(nn1)CCN(C(=O)Cc1c(C)nn(C)c1C)C2`, for which the INHIBITION amounted to 15.5%.

Consider `CCCn1nc(C)c2c(C(F)F)cc(=O)n(CC(=O)O)c21`, for which the INHIBITION is recorded as -7.59%.

Regarding `CN(C)C(C(=O)N1Cc2ccccc2C1)c1ccccc1F` (stereo not given), the INHIBITION stood at 50.8%.

Take `CN(C)Cc1cc(C2CCCCN2S(=O)(=O)Cc2ccccc2)nn1C` (stereo not given): the INHIBITION came to 8.12%.

Take `CC(CO)(NCc1noc(Cc2ccccc2)n1)C1CCCCC1` (stereo not given): the INHIBITION is -1.7%.

For the molecule `COc1ccc(C(=O)NC2CC2)c(OC2CCN(CC3CC3)CC2)c1`, the INHIBITION stood at 26.7%.

Regarding `Cn1ccnc1CN1CCN(Cc2ccc(C#N)cc2F)CC1`, the INHIBITION is reported as 15.15%.

For `Cc1cccc(CN2CCOCC2c2[nH]ncc2C)n1` (stereo not given), the INHIBITION came out at 31.9%.

As to `O=C(c1cscn1)N1CCn2cnc(COCC3CC3)c2C1`, the INHIBITION is listed as -6.23%.

In the case of `O[C@@]1(CNCC2(Cn3cccn3)CC2)CCCN2CCCC[C@@H]21`, the INHIBITION is listed as 1.56%.

In the case of `COC1CCCN(C(=O)NCC(C)(C)SC)C1` (stereo not given), the INHIBITION is recorded as 32%.

As for `O=C(C1CCC1)N1C[C@@H]2CN(Cc3ccncc3)C(=O)[C@@H]2C1`, the INHIBITION came out at 50.3%.

Turning to `COCC(c1cccc(C(F)(F)F)c1)N(C)C(=O)c1cccnc1` (stereo not given), the INHIBITION stood at -34.5%.

`CCC(=O)Nc1ccc(C(C)NC(=O)COC)cc1` (stereo not given): the INHIBITION is given as -68%.

For the molecule `Cc1ccc(C(=O)N(Cc2cccc(F)c2)C2CC2)c(=O)[nH]1`, the INHIBITION came to -30.7%.

As for `CNC(=O)[C@@H]1C[C@@H](N)CN1C(=O)CCSCc1ccc(F)cc1`, the INHIBITION was found to be 9.63%.

For the molecule `Cn1c2ccc(F)cc2c2ncn(CCN3CCOCC3)c(=O)c21`, the INHIBITION is 45%.

Turning to `O=C(NCCc1c[nH]cn1)c1n[nH]c2c1CCC2`, the INHIBITION is recorded as -11.1%.

As for `Cc1noc(C)c1CN1C(=O)[C@@H]2CC[C@H]1CN(C(=O)c1cscn1)C2`, the INHIBITION came out at 45%.

For the molecule `CC(C)Nc1ncnc2c1CCN(C(=O)c1ccc[nH]1)CC2`, the INHIBITION was 70.7%.

In the case of `O=C(c1ccc(F)cc1)N1C[C@@H]2COC[C@]2(COc2cccnc2)C1`, the INHIBITION is on record as 55.7%.

As to `O=C(Nc1ccccc1)N1CCC(n2cc3[nH]cccc-3c2=O)CC1`, the INHIBITION was 32%.

In the case of `O=C(NCC1CCOCC1)[C@H]1C[C@@H]2CCN(Cc3ccccc3)C[C@H]2O1`, the INHIBITION is 32.2%.

In the case of `CCc1nc(C2CCCN2CCCS(N)(=O)=O)no1` (stereo not given), the INHIBITION is reported as 31.9%.

Regarding `O=C(NCC1CC1)[C@H]1CC[C@@H]2[C@@H](CCN2Cc2nccs2)O1`, the INHIBITION was 46.1%.

On to `Cc1cccc(CN2CCN(c3ncnc4[nH]ccc34)CC2CCO)n1` (stereo not given), for which the INHIBITION was determined as 58.1%.

In the case of `CCc1[nH]c2ccc(CNC(=O)Cc3c(C)nc(N)nc3C)cc2c1C`, the INHIBITION is given as 43.9%.

For the molecule `CCCS(=O)(=O)N1CCN(c2cc(-n3nc(C)cc3C)nc(C)n2)CC1`, the INHIBITION came out at 0.139%.

Turning to `COc1ccccc1NC(=O)CSC1CCc2ccccc2NC1=O` (stereo not given), the INHIBITION was 10.8%.

For `O=C(Cc1ccsc1)N1CCC(Cn2cc(CCO)nn2)CC1`, the INHIBITION is listed as 57.1%.

`CC(C)N1CCC2(CC1)CC(NCc1ccccn1)c1ccccc1O2` (stereo not given): the INHIBITION turned out to be 7.31%.

On to `CN(c1nccc(-c2cnc3sccn3c2=O)n1)C1CCCCC1`, for which the INHIBITION was 18.9%.

As to `CNc1ncccc1CN1CCN(C)CC(C(N)=O)C1` (stereo not given), the INHIBITION was found to be 33.2%.

As for `Cc1cc(CNC(=O)CCN2CCN(c3ccccn3)CC2)c(C)o1`, the INHIBITION is listed as 15.8%.

For the molecule `COc1ccc(CNC(=O)c2nn(C)c3c2CS(=O)(=O)CC3)cc1`, the INHIBITION came to 40%.

For the molecule `COc1ccccc1CC(C)CC(=O)NS(=O)(=O)C(C)C` (stereo not given), the INHIBITION is reported as 9.57%.

Take `Cn1cc(CN2C[C@@H]3COC[C@@H](C(=O)N4CCCCO4)[C@@H]3C2)cn1`: the INHIBITION is listed as 39.8%.

As for `COCC1CN(CCOc2ccc(Cl)cc2)Cc2c1cnn2C` (stereo not given), the INHIBITION amounted to 53.9%.

With `O=C(CCN1CCC(C(=O)c2cc(F)ccc2F)CC1)NC1CC1`, the INHIBITION is -1.58%.

On to `CCCC(=O)NC1CCCN(c2cncc(Br)c2)C1` (stereo not given), for which the INHIBITION is 55.4%.

Regarding `Cc1ccccc1CC1(CO)CCCN(c2ncccc2C#N)C1` (stereo not given), the INHIBITION was found to be 56.8%.

Turning to `CC(C)CCN1C[C@@H]2C[C@H](C(=O)N3CCCC3)[C@H](C1)O2`, the INHIBITION is listed as 10.6%.

For `CC(NCc1cccs1)c1ccc(OCc2nccn2C)cc1` (stereo not given), the INHIBITION turned out to be 63.8%.

Take `CCc1nc(C2CCCN2C(=O)CCc2nc(C(C)(C)C)no2)no1` (stereo not given): the INHIBITION is given as 40.2%.

Turning to `Cc1ccc(CNC(=O)c2cc(CN3CCC(O)CC3)on2)s1`, the INHIBITION is on record as 13.7%.

As for `NC(=O)C1(c2cnccn2)CCCN1Cc1ccncc1` (stereo not given), the INHIBITION turned out to be 72.3%.

With `CCn1ncnc1C1CC(=O)NCc2nc(N3CCCC3)sc21` (stereo not given), the INHIBITION turned out to be -32.5%.

Consider `CCn1c(N)nc2cc(C(=O)NCCc3ccncc3)cnc21`, for which the INHIBITION was determined as -20%.

`N#Cc1cccnc1N[C@@H]1c2ccccc2C[C@@H]1O`: the INHIBITION was 22.9%.

With `CNC(=O)c1ccc(C2CN(C(=O)c3c[nH]nc3C)CCO2)nc1` (stereo not given), the INHIBITION was -20.2%.

Regarding `Cc1c(C(=O)NCCN2C(=O)CCC2=O)sc2ccc(F)cc12`, the INHIBITION is given as -64.6%.

With `O=C(NCC1CC1)C1CCC2(CCN(C(=O)c3cccnc3)CC2)O1` (stereo not given), the INHIBITION is recorded as 6.27%.

For `CCOCCN1CCN(CC(=O)N2CCCC2)CC1CC` (stereo not given), the INHIBITION came to 31.9%.

Consider `Nc1nc2c(c(NC(Cn3cccn3)c3ccccc3)n1)CCNCC2` (stereo not given), for which the INHIBITION stood at 75.5%.

As for `O=C(CCc1ccc(Cl)cc1)NC1CCN(c2cccc(F)c2)CC1`, the INHIBITION is given as 47.3%.

Turning to `Cc1cnn(CC2CCCN2Cc2noc(C)n2)c1` (stereo not given), the INHIBITION is 9.14%.

On to `O=C(CCc1ccco1)NS(=O)(=O)N1CCOc2ccccc21`, for which the INHIBITION is listed as 25.2%.

On to `Cc1nnc2n1CCN(CC(O)CN1CCC(C)CC1)C2` (stereo not given), for which the INHIBITION turned out to be 78.2%.

Values taken from ChEMBL document CHEMBL4513216, “Probing the Open Global Health Chemical Diversity Library for Multistage-Active Starting Points for Next-Generation Antimalarials” (ACS Infect Dis, 2020).
